The values below come from PubChem BioAssay (NCATS).

Where “and” joins values, the source holds several entries; their conditions need not be identical. Identical values can stand only once. Values without a mark were called inactive. Inconclusive results are not listed. Calls of active or inactive are those of the source. Unless noted, the call rests on the fitted dose curve; in most records, active means well fitted curve in the direction sought with a large enough effect; inconclusive means small, poorly fitted or top-dose-only effect, or another doubt; inactive means no such curve, though single readings can be large; an effect the other way counts as inactive or inconclusive. Where only a bound is given, the exact number is not on record here.

A short description of assay [1]: Cell Viability - BJ (AID 421; calls by dose curve;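 further: potency means the concentration at half of the fitted maximal effect; cells exposed to compound for 40 hours at 37 °C before readout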). The conditions noted are these: BJ fibroblast viability, qHTS. The method in brief:
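Quantitative HTS: ATP depletion in BJ cells after 40 hr compound exposure in complete culture medium, detected with CellTiter-Glo; AC50 from standard Hill fits.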
(qHTS replaces the single test concentration by a dilution series.)

The nature of assay [2]: Cell Viability - Jurkat (AID 426;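 active means dose-dependent loss of cell ATP signal giving a full or clear fitted curve, ranked by lower potency value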; further: potency means the concentration at half of the fitted maximal effect). The conditions noted are these: qHTS. An outline of the steps: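 Jurkat (clone E6-1, human T-cell leukemia) cells, 5000/well in complete medium, were exposed to compound for 40 hr at 37 °C. Viability was read as intracellular ATP by CellTiter-Glo luminescence; AC50 came from Hill fits of concentration-response data.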
A short description of assay [3]: Cell Viability - Hek293 (AID 427;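 active means compounds whose dose-response curve shows a full or clear partial loss of cell viability, called from curve shape rather than a numeric limit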;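 further: potency means the concentration at half of the fitted maximal effect; cells exposed to compound for 40 hours at 37 °C before reading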). The conditions noted are these: qHTS. An outline of the steps: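 AC50 values derive from Hill-modelled concentration-response of ATP-based luminescence, normalized between DMSO-only and 100 uM tamoxifen controls. Cells were exposed in complete culture medium for 40 hr at 37 °C before detection.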
Assay [4] is described as follows: Cell Viability - HepG2 (AID 433; calls by dose curve;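 further: potency means the concentration at half of the fitted maximal effect; potency for ATP loss meaning cytotoxicity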). The conditions noted are these: qHTS. An outline of the steps:
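Cytotoxicity is scored as loss of intracellular ATP in HepG2 cells exposed to compounds for 40 h. Concentration-response curves, normalized to DMSO and 100 uM tamoxifen, give AC50 values.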

Assay [5] can be described thus: Cell Viability - SK-N-SH (AID 435; calls by dose curve;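 further: potency means the concentration at half of the fitted maximal effect; compound exposure lasted 40 h at 37 °C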). The conditions noted are these: SK-N-SH neuroblastoma cell viability qHTS. An outline of the steps:
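Cells seeded at 1500 per well and incubated 5 hr at 37 °C. Compound added, then 40 hr at 37 °C. CellTiter-Glo added, 20 min at room temperature, luminescence read.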

Assay [6] has as its target Mitogen-activated protein kinase 10 (Mus musculus) (UniProt Q61831). In words: JNK3 AlphaScreen Assay (AID 530; active means well fitted curve in either direction with a large enough effect, not every such curve was filed as active;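 further: kinase came from lysate of stimulated human HepG2 cells; signal reports phosphorylation of biotinylated GST-cJun 1-79 at Ser73 with 10 µM ATP; on the % scale 0 is the no-effect control and ±100 the full control effect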). The conditions noted are these: JNK3 lysate, c-Jun phosphorylation; series mostly up to 57.1 µM. An outline of the steps:
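Room-temperature AlphaScreen kinase assay; pre-activated HepG2 lysate as JNK3 source, biotin-GST-cJun(1-79) substrate, 10 uM ATP, compound 15 min preincubation.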
(Bead proximity is the source of the signal in Alpha formats.)

Assay [7] is described as follows: Cell Viability - N2a (AID 540).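 Further: plate controls were DMSO alone for no effect and tamoxifen control for full effect; nearly all actives have a fitted effect of over 45% in size.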 The conditions noted are these: N2a mouse neuroblastoma cell viability; activity change, negative = cytotoxicity: at 92.2 µM (top of the series). An outline of the steps:
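Mouse neuroblastoma N2a cells (1500/well) were preincubated 5 hr at 37 °C, then exposed to compounds for 40 hr at 37 °C in complete medium. Viability was read as intracellular ATP by CellTiter-Glo luminescence; AC50 from Hill fits.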

The nature of assay [8]: Cell Viability - HUV-EC-C (AID 542). Further: on the % scale 0 is the no-effect control and ±100 the full control effect; nearly all actives have a fitted effect of over 35% in size. The conditions noted are these: HUV-EC-C endothelial cell viability, qHTS; series mostly up to 92.2 µM. An outline of the steps: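 HUV-EC-C normal human vascular endothelial cells, 1000 cells/well, pre-incubated 5 hr at 37 °C, then exposed to compounds for 40 hr at 37 °C in complete medium. Viability measured as intracellular ATP by CellTiter-Glo luminescence; AC50 from Hill fits.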

Assay [9] is described as follows: Cell Viability - SH-SY5Y (AID 544). Further: nearly all actives have a fitted effect of over 55% in size. The conditions noted are these: SH-SY5Y neuroblastoma cell viability; series mostly up to 92.2 µM. The method in brief: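 Human neuroblastoma SH-SY5Y cells (1500/well) in complete medium were exposed to compounds for 40 hr at 37 °C; intracellular ATP was then quantified by CellTiter-Glo luminescence after 20 min at room temperature. AC50 came from Hill-equation concentration-response fits.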

Assay [10] in a line: Cell Viability - Renal Proximal Tubule (AID 545). Further: nearly all actives have a fitted effect of over 40% in size. The conditions noted are these: renal proximal tubule cells viability; series mostly up to 91.7 µM. An outline of the steps:
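Cytotoxicity is scored as a concentration-dependent drop in cellular ATP in primary rat renal proximal tubule cells exposed for 40 hr. AC50 derives from Hill modelling.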

The nature of assay [11]: Cell Viability - Mesenchymal (AID 546).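 Further: cells exposed to compound for 40 hours before reading.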 The conditions noted are these: mesenchymal cells viability, qHTS; series mostly up to 91.7 µM. An outline of the steps: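 AC50 values reflect the drop in intracellular ATP in a human kidney mesenchymal line derived from normal glomeruli. Treatment lasts 40 hr at 37 °C in complete medium, and the signal comes from CellTiter-Glo luminescence.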

A short description of assay [12]: Cellular Toxicity (caspase-3) HepG2 (AID 654).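 Further: cells exposed to compound for 16 hours before reading; 0% = DMSO alone and 100% = caspase signal from 100 µM tamoxifen.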 The conditions noted are these: HepG2 caspase-3 activation, luminescence, 0% = DMSO only, 100% = tamoxifen; series mostly up to 92.2 µM. The method in brief: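 HepG2 cells (1500/well) in complete medium were treated with compounds for 16 hr at 37 °C. Caspase-3/7 activity was then read as luminescence from peptide-aminoluciferin cleavage. AC50 came from Hill fits, normalized to DMSO and 100 uM tamoxifen.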

A short description of assay [13]: Cell Viability - NIH 3T3 (AID 541).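 Further: plate controls were DMSO alone for no effect and tamoxifen positive control for full effect; nearly all actives have a fitted effect of over 25% in size.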 The conditions noted are these: NIH 3T3 cell viability, qHTS; series mostly up to 92.2 µM. An outline of the steps: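 NIH 3T3 mouse embryo fibroblasts (1000 cells/well) were plated in complete medium and treated with compound for 40 hr at 37 °C. Viability was read as intracellular ATP by CellTiter-Glo luminescence; AC50 values came from Hill-equation fits of concentration-response data.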

Assay [14] in a line: Cell Viability - H-4-II-E (AID 543). Further: on the % scale 0 is the no-effect control and ±100 the full control effect; nearly all actives have a fitted effect of over 35% in size. The conditions noted are these: H-4-II-E rat hepatoma viability; series mostly up to 92.2 µM. The method in brief: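 Rat hepatoma H-4-II-E cells (1500/well) were plated, incubated 5 hr at 37 °C, then exposed to compounds for 40 hr at 37 °C. Cellular ATP was read by CellTiter-Glo luminescence; AC50 came from Hill-equation fits of concentration-response data.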

The target of assay [15] is Cytochrome P450 1A2 (Homo sapiens) (UniProt P05177). In words: p450-cyp1a2 (AID 410; calls by dose curve; further: potency means the concentration at half of the fitted maximal effect). The conditions noted are these: recombinant CYP1A2, luciferin-ME demethylation, luminescence; series mostly up to 57 µM. An outline of the steps: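 Human CYP1A2 (20nM) demethylated Luciferin-ME at its Km (100uM) in 100mM KPO4. After 10 min compound preincubation, NADPH regeneration ran the reaction 60 min at room temperature. Luciferin was read by luminescence, normalized to 57 uM furafylline.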

Assay [16] in a line: NFAT Signaling Pathway (AID 444; active means well fitted curve in either direction with a large enough effect, not every such curve was filed as active;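 further: carbachol stimulus at about its EC50 of 1 µM final; on the % scale 0 is the no-effect control and ±100 the full control effect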). The conditions noted are these: Jurkat NFAT-bla M1, carbachol, beta-lactamase ratio, 5 h. The method in brief: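 Read-out: CCF4 FRET ratio (460 nm/530 nm) after 1 h RT dye loading, used for %activity and AC50 from titration series. Cells: Jurkat NFAT-β-lactamase/M1 line, treated with compound plus 1 uM carbachol for 5 h, 37 °C.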
The nature of assay [17]: Stat Signaling Pathway (AID 446; active means well fitted curve in either direction with a large enough effect, not every such curve was filed as active;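 further: ME-180 cervical cancer cells given 40 pM IL-6 alongside compound; SIE-controlled beta-lactamase reporter measured as 460/530 nm FRET emission ratio; on the % scale 0 is the no-effect control and ±100 the full control effect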). The conditions noted are these: ME-180 (cervical carcinoma) SIE beta-lactamase reporter, IL-6 stimulated, 5 h. The method in brief: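 IL-6/STAT signaling read in ME-180 cells via an SIE beta-lactamase reporter. Stimulus was 40 pM IL-6 (its AC50) for 5 hrs, so both activation and inhibition register.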
In assay [18] the target is Glucocorticoid receptor (Homo sapiens) (UniProt P04150). In words: GR-GFP Redistribution (AID 450;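 active means compounds whose dose series gives a full or clear partial fitted curve of increased nuclear translocation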; further: potency means the concentration at half of the fitted maximal effect). The conditions noted are these: U2OS GR-GFP nuclear translocation, laser cytometry, 2 h.
For assay [19] the target is unchanged. Briefly: GR-EFC Redistribution (AID 451; calls by dose curve; further: potency means the concentration at half of the fitted maximal effect). The conditions noted are these: CHO-K1 GR-EFC translocation, beta-gal luminescence, 2 h. The method in brief: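 Translocation of GR-ED fusion to nuclear EA restores b-gal, read by luminescence after 1 h room-temperature detection. Engineered CHO-K1 biosensor cells, 1,000/well, exposed 2 h at 37 C to titrations up to 46 uM final.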

The target of assay [20] is 3',5'-cyclic-AMP phosphodiesterase 4B (Homo sapiens) (UniProt Q07343). In words: qHTS Assay for Inhibitors of PDE-IV (AID 607; active means well fitted activation curve with a large enough effect in the main read-out, with a control signal flat, not every such curve was filed as active; further: % of control where 0% means no effect). The conditions noted are these: HEK293 ACTOne CNG channel cells, membrane potential fluorescence; series mostly up to 22.9 µM. The method in brief: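 Live HEK293 cells with a modified cyclic nucleotide-gated (CNG) channel report intracellular cAMP via membrane-potential dye fluorescence (ex 535/em 590 nm). Endogenous PDE-IV was targeted. Compounds were tested at up to 22.9 uM final; RO 20-1724 100 uM served as control.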
Chain of 3',5'-cyclic-AMP phosphodiesterase 4B (Homo sapiens) (Q07343 whole entry, looked up): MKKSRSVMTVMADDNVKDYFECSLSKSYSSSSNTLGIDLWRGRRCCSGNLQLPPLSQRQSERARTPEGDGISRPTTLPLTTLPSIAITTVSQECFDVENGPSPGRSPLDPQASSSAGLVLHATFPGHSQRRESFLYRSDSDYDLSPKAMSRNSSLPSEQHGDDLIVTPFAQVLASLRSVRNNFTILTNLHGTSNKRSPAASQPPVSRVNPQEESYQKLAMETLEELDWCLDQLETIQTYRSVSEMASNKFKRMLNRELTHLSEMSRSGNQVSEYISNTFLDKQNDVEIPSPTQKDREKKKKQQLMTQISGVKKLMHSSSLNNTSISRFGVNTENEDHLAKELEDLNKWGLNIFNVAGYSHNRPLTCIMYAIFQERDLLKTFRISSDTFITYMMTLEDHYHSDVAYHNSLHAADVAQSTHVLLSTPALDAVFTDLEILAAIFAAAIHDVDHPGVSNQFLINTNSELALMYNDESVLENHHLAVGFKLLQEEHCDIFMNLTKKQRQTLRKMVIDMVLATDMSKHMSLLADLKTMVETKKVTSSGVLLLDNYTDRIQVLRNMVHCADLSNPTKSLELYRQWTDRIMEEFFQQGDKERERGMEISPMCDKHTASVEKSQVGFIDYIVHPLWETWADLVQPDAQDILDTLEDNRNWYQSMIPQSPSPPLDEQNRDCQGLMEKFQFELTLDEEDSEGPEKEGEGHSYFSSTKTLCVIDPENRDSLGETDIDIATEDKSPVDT

Chain of Cytochrome P450 1A2 (Homo sapiens) (P05177 whole entry, looked up): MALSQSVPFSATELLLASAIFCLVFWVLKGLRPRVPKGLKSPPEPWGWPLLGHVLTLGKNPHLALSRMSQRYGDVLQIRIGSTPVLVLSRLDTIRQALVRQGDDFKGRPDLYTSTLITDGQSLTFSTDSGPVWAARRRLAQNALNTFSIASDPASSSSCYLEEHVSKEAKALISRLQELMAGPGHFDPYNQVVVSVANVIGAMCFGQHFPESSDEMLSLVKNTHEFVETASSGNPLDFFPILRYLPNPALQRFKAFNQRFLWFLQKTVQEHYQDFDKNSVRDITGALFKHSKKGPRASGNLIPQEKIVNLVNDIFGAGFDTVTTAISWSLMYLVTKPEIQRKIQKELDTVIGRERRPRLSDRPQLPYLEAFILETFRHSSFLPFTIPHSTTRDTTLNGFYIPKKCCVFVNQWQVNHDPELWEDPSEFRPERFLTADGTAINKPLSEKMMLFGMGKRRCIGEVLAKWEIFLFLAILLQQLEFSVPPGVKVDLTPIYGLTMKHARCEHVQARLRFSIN
Chain of Glucocorticoid receptor (Homo sapiens) (P04150 whole entry, looked up, the tested form may be a part): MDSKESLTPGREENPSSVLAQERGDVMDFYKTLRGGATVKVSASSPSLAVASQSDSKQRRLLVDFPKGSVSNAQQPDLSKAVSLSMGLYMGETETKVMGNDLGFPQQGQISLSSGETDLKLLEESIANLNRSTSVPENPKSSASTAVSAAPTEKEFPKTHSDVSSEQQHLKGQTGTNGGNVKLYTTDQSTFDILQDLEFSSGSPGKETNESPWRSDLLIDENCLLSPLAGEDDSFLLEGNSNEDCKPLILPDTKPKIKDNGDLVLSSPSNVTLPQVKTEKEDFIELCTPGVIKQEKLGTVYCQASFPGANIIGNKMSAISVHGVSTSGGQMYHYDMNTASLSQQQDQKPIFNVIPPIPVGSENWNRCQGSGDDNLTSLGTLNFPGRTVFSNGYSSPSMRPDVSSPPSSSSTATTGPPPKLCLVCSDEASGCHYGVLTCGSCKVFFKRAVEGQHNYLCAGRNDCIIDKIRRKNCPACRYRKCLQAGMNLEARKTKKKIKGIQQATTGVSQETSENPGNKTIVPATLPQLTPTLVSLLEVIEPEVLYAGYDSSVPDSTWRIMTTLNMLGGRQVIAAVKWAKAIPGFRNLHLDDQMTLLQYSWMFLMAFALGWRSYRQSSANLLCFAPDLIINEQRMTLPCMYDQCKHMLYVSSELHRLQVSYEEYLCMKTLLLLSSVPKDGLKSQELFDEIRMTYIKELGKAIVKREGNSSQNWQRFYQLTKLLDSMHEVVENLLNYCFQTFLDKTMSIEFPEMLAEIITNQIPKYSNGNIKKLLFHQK

On to `CC(C)(O)C(=O)Nc1ccc([N+](=O)[O-])c(C(F)(F)F)c1`, for which the Potency in assay [1], in assay [2], in assay [3], in [4] and in [5] was above 92 µM in each case. The molecule was called inactive in [6] and in assay [12]. Besides, the activity change, negative = cytotoxicity in assay [7] is -95.6% (active). In addition, the Potency entry in [8], in [9], in assay [10] and in assay [11] was “inactive” in each case.

As for `OCCCBr`, the Potency in assay [1], in assay [2], in assay [3], in assay [4] and in assay [5] was above 92 µM each time. Further, the molecule was called inactive in assay [6] and in assay [12]. The activity change, negative = cytotoxicity in assay [7] was 9.77%. In addition, the Potency result in assay [13], in assay [8], in assay [14], in assay [9], in assay [10] and in [11] was “inactive” each time.

Consider `C1CCC(NC2CCCCC2)CC1`, for which the Potency in assay [1], in [2], in assay [3], in assay [4] and in assay [5] was above 92 µM each time. Further, the result in [6] and in assay [12] was inactive. The activity change, negative = cytotoxicity in assay [7] is 3.55% and 8.48%. The Potency entry in [13], in assay [8], in [14], in assay [9], in assay [10] and in [11] was “inactive” each time.

`Cc1nccc2c1[nH]c1ccccc12`: the Potency is 3.98 µM (active) and 1.26 µM (active) and 631 nM (active) in assay [15]; > 46 µM and > 20.6 µM in assay [18]; > 46 µM and > 20.6 µM in [19]. In addition, the activity change, negative = inhibition in assay [16] (at 17.2 µM (top of the series)) is -12.1%; in assay [16] (at 38 µM (top of the series)), -12.6%. In addition, the activity, negative = inhibition was 1.58% in assay [17] (at 17.2 µM (top of the series)) and 11% in [17] (at 38 µM (top of the series)). Moreover, the Potency result in assay [20] was “inactive”.

For the molecule `CC1=NN=C(c2ccc(N)cc2)c2cc3c(cc2C1)OCO3`, the figures for the Potency in assay [15], in [18] and in assay [19] were 31.6 µM (active), above 46 µM and above 46 µM, respectively. In assay [16] (at 38 µM (top of the series)), the activity change, negative = inhibition is 7.54%. Moreover, the molecule was called inactive in assay [6]. In [20], the Potency result is “inactive”.

Take `Nc1ccc(Cl)cc1`: the Potency in assay [1], in assay [2], in [3], in assay [4] and in [5] was above 92 µM throughout. For the same molecule, the outcome in assay [6] and in [12] was inactive. In assay [7], the activity change, negative = cytotoxicity is -1.41%. Besides, the Potency result in assay [13], in [8], in [14], in assay [9], in assay [10] and in assay [11] was “inactive” throughout.
